Source: PubChem (Broad Institute)
DENV2 CPE: protects cells from dengue virus 2 cytopathic effect | AID 651640 | CPE inhibition, % at 9.99 µM | DENV2-infected cells, cytopathic effect rescue, plate reader | 350,000 compounds, 1.7% hits; in the data active = CPE inhibition above about 20%, passing the limit was not always enough; inconclusive = no clear call, values can overlap the other calls; tested in BHK-21 cells;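 also: 0% = median of neutral control wells and 100% = median of positive control wells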
PvdQ acylase: P. aeruginosa PvdQ acylase inhibition; purified PvdQ acylase, fluorescence plate reader; inhibition, % at 10 µM; 340,000 compounds, 0.063% hits; AID 488965; in the data active = inhibition above about 30%, passing the limit was not always enough; inconclusive = no clear call, values can overlap the other calls;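 also: 0% = vehicle neutral wells and 100% = reference inhibitor wells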
Statin myotox sup: suppressors of simvastatin-induced myotoxicity in C2C12 myotubes; ATP luminescence, 48 h; scaled: DMSO 0, geranylgeraniol control 100; 330,000 compounds, 0.78% hits; rescue of ATP level, % at 7.49 µM;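 active = mean ATP rescue above about 67%, or every replicate alone reaching that limit, limit read from the data, passing the limit was not always enough; inconclusive = no clear call, values can overlap the other calls; inactive = mean under the limit and some replicate under it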;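 also: myotubes were challenged with 10 µM simvastatin during compound exposure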
PGC1a acetyl inh: modulators of PGC1a acetylation. U2OS PGC1a acetylation, AlphaScreen anti-acetyl-lysine; with virally co-expressed GCN5 acetyltransferase. inhibition, % at 15.6 µM. 350,000 compounds, 0.17% hits;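 active = every replicate shows inhibition of at least 40%; inconclusive = mean inhibition at least 40% but some replicate below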;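 also: 0% = neutral control wells and 100% = positive control wells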
miR122 inh: blocks miR-122 activity in Huh7 sensor cells | activation (reporter increase), % at 12.5 µM | Huh7 miR-122 Renilla luciferase sensor, 48 h; neutral wells = 0, positive control = 100 | 340,000 compounds, 0.3% hits;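 active = mean replicate activation score at least 90 and every replicate individually at or above 90; inconclusive = only one of the two criteria met; inactive = neither criterion met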;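 also: higher luciferase means less miR-122 activity so hits act as miR-122 inhibitors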
Starred values were filed as active, the others as inactive; [ ] = another dose, or the depositor's remark. Shown are actives, neighbours in structure and some others; about 2.2% of the full set was active somewhere.

CC#CC#Cc1cccc(=O)o1 was read as DENV2 CPE 3, PvdQ acylase -4, Statin myotox sup 97*, PGC1a acetyl inh -24 and miR122 inh 0.
For CCOC(=O)C1=CCN(S(=O)(=O)c2ccc(F)cc2)C1c1cccc(Cl)c1 (centres undefined) the results were DENV2 CPE 84*, Statin myotox sup 0, PGC1a acetyl inh -29 and miR122 inh -1.
C[C@H](CO)N1C[C@H](C)[C@@H](CN(C)Cc2ccc(-c3ccccc3)cc2)Oc2c(NC(=O)c3nc4ccccc4s3)cccc2C1=O was read as DENV2 CPE -8 and miR122 inh -2[16.7 µM].
For C[C@@H]1CCCCO[C@@H](CN(C)S(=O)(=O)c2ccccc2)[C@@H](C)CN([C@@H](C)CO)C(=O)c2cc(NC(=O)c3ccncc3)ccc2O1 the results were DENV2 CPE -12, PGC1a acetyl inh -3 and miR122 inh 6[16.7 µM].
For CC(=O)c1ccc(S(=O)(=O)N2CCN(S(=O)(=O)c3ccccc3C(F)(F)F)CC2)cc1 the results were DENV2 CPE 5, PvdQ acylase 3 and Statin myotox sup -17.
O=C(O)Cn1c(O)c(C2=c3ccccc3=NC2=O)sc1=O was read as DENV2 CPE -1, PvdQ acylase -5, Statin myotox sup 1, PGC1a acetyl inh -4 and miR122 inh -2.
For COc1ccccc1N1CCN(C(=O)c2ccc(Cn3c(=O)[nH]c4ccsc4c3=O)cc2)CC1 the results were DENV2 CPE -3, PvdQ acylase 2, PGC1a acetyl inh 15 and miR122 inh 118*.
O=C(c1ccccn1)N1CC(=O)N2[C@H](C1)[C@@H](c1ccc(-c3cccc(F)c3)cc1)[C@@H]2CO was read as DENV2 CPE 12 and PGC1a acetyl inh 7.
CC1(NC(=O)c2ccccc2)CCN(CCc2cccs2)C1=O (centres undefined) was read as DENV2 CPE -17, PvdQ acylase -6, Statin myotox sup -3, PGC1a acetyl inh 2 and miR122 inh 0.
Screening CO[C@@H](CN(C)C(=O)c1cc(Cl)cc(Cl)c1)[C@H](C)CN(C(=O)Nc1ccc(F)cc1)[C@@H](C)CO returned DENV2 CPE 92*, Statin myotox sup -1 and PGC1a acetyl inh 8.
For Cc1ccc(S(=O)(=O)N[C@@H]2C=C[C@@H](CC(=O)NCCc3ccncc3)O[C@H]2CO)cc1 the results were DENV2 CPE 0, Statin myotox sup 0 and PGC1a acetyl inh -2.
COc1ccc2cc(C(=O)NCCO)sc(=O)c2c1OC was read as PvdQ acylase 6, Statin myotox sup 4, PGC1a acetyl inh 5 and miR122 inh 7.
For COc1ccc(C(=O)NCCNc2nc3c(C)cccc3cc2C#N)cc1OC the results were DENV2 CPE 29*, PvdQ acylase -5, Statin myotox sup 16, PGC1a acetyl inh 6 and miR122 inh -4.
Screening Cc1cc(C)nc(N2CCCC(C(=O)NCc3cccs3)C2)n1 (centres undefined) returned DENV2 CPE 5, PvdQ acylase -5, Statin myotox sup 127*, PGC1a acetyl inh 3 and miR122 inh -7.
For CCN(CC)C(=O)C1CCN(Cc2ccc(OCc3ccccc3)cc2)CC1 the results were DENV2 CPE 28*, PvdQ acylase -16, Statin myotox sup 7, PGC1a acetyl inh -17 and miR122 inh -1.
COc1cccc(C#Cc2cnc3c(c2)C(=O)N([C@@H](C)CO)C[C@@H](C)[C@@H](CN(C)C(=O)C2CCC2)O3)c1 was read as DENV2 CPE 25*, Statin myotox sup 26, PGC1a acetyl inh -18 and miR122 inh -2[16.7 µM].
`COc1ccc(S(=O)(=O)Nc2ccc3c(c2)C(=O)N([C@@H](C)CO)C[C@@H](C)[C@@H](CN(C)C)O3)cc1` gave DENV2 CPE -4 and PGC1a acetyl inh 4.
CC(=O)N(C)C[C@@H]1Oc2ncc(-c3cccnc3)cc2C(=O)N([C@H](C)CO)C[C@H]1C was read as DENV2 CPE -2, Statin myotox sup -4, PGC1a acetyl inh 3 and miR122 inh -6[16.7 µM].
Screening CO[C@@H]1CN(C)C(=O)c2cc(NC(=O)c3nc4ccccc4s3)ccc2OC[C@H](C)NC[C@H]1C returned DENV2 CPE 24*, Statin myotox sup -9 and PGC1a acetyl inh -6.
C[C@@H]1CN([C@H](C)CO)C(=O)c2cc(NC(=O)c3ccccc3)ccc2O[C@@H](C)CCCCO[C@H]1CN(C)S(=O)(=O)c1cn(C)cn1 was read as DENV2 CPE -2, PGC1a acetyl inh 5 and miR122 inh 5[16.7 µM].
Screening C[C@H](O)C#Cc1cnc2c(c1)C(=O)N([C@@H](C)CO)C[C@@H](C)[C@@H](CN(C)Cc1ccccn1)O2 returned DENV2 CPE 5, Statin myotox sup 7, PGC1a acetyl inh -2 and miR122 inh -4[16.7 µM].
Screening C=CCn1c(-c2csc(-c3ccccc3)n2)n[nH]c1=S returned PvdQ acylase 9, Statin myotox sup 77*, PGC1a acetyl inh 7 and miR122 inh -6.
`CCCCCn1c(N2CCC(C(N)=O)CC2)nc2c1c(=O)[nH]c(=O)n2C` gave PvdQ acylase -6, Statin myotox sup 107*, PGC1a acetyl inh 7 and miR122 inh 1.
Screening CC(=O)N(C)C[C@H]1Oc2ncc(C#Cc3cccc(F)c3)cc2C(=O)N([C@@H](C)CO)C[C@@H]1C returned DENV2 CPE 12, Statin myotox sup -4, PGC1a acetyl inh -1 and miR122 inh -1[16.7 µM].
For C[C@H](CO)N1C[C@H](C)[C@H](CN(C)C(=O)Nc2ccc(F)cc2)OCCCC[C@H](C)Oc2ccc(NC(=O)Cc3ccccc3)cc2C1=O the results were DENV2 CPE -6, Statin myotox sup 107*, PGC1a acetyl inh 2 and miR122 inh 3[16.7 µM].
C[C@@H]1CN([C@H](C)CO)C(=O)c2cc(NC(=O)Nc3ccc(C(F)(F)F)cc3)ccc2O[C@@H](C)CCCCO[C@H]1CN(C)S(=O)(=O)c1ccc(Cl)cc1 was read as DENV2 CPE 15, PGC1a acetyl inh -9 and miR122 inh -14[16.7 µM].
Screening COc1cccc(/C=C/c2nc3c(cnn3-c3ccccc3)c(=O)[nH]2)c1 returned DENV2 CPE -6 and PvdQ acylase -1.
Screening O=C(C[C@@H]1CC[C@H](NC(=O)Nc2cc(F)ccc2F)[C@@H](CO)O1)NCCCN1CCOCC1 returned DENV2 CPE 2, Statin myotox sup -2 and PGC1a acetyl inh 5.
For C[C@@H](NC(=O)C[C@@H]1C=C[C@@H](NC(=O)C2CC2)[C@H](CO)O1)c1ccccc1 the results were DENV2 CPE -5, Statin myotox sup -2 and PGC1a acetyl inh 2.
`COc1ccc(S(=O)(=O)N(C)C[C@@H]2Oc3ccc(NC(=O)CCCCCC(=O)Nc4ccccc4N)cc3C(=O)N([C@@H](C)CO)C[C@@H]2C)cc1` gave DENV2 CPE 36* and PGC1a acetyl inh 2.
